Data on 14 compounds can be found in PubChem BioAssay (NCATS).

Inconclusive results are not listed. Unmarked numbers belong to inactive results. The source made the active and inactive calls. Calls come from the whole dose curve; as a rule, active = well fitted curve in the direction sought with a large enough effect; inconclusive = small, poorly fitted or top-dose-only effect, or another doubt; inactive = no such curve, though single readings can be large; an effect the other way counts as inactive or inconclusive.

A short description of test [1]: qHTS of pediatric cancer cell lines to identify multiple opportunities for drug repurposing: Primary screen for BT-12 cells (AID 1347101). Note: nearly all actives have a fitted effect of over 25% in size. Note: potency is the fitted concentration of half-maximal effect. A digest of the protocol: (§1)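 Cells (500-1,000/well) rested 5 h, then received compounds for 48 h; metabolically active cells were measured by CellTiter-Glo luminescence. Final concentrations spanned up to 46 µM (MIPE, 11-point) or 0.59 nM-46 µM (NPC, 8-point) in primary screens, 11-point in follow-ups.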
(In general: Quantitative high-throughput screening tests each substance at several concentrations.)

The nature of test [2]: qHTS of pediatric cancer cell lines to identify multiple opportunities for drug repurposing: Primary screen for OHS-50 cells (AID 1347103). Note: nearly all actives have a fitted effect of over 40% in size. Note: potency is the fitted concentration of half-maximal effect. An outline of the steps:
as §1

Test [3] in a line: qHTS of pediatric cancer cell lines to identify multiple opportunities for drug repurposing: Primary screen for RD cells (AID 1347104). Note: nearly all actives have a fitted effect of over 55% in size. Note: potency is the fitted concentration of half-maximal effect. A digest of the protocol:
(§2)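 Readout: CellTiter-Glo luminescence, 48 h treatment. Controls DMSO (neutral) and bortezomib 2.3 µM final (positive). Potency and efficacy taken from primary-screen concentration-response curves.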

Test [4] can be described thus: qHTS of pediatric cancer cell lines to identify multiple opportunities for drug repurposing: Primary screen for MG 63 (6-TG R) cells (AID 1347105). Note: potency is the fitted concentration of half-maximal effect; nearly all actives have a fitted effect of over 50% in size. An outline of the steps:
as §2

Test [5] in a line: qHTS of pediatric cancer cell lines to identify multiple opportunities for drug repurposing: Primary screen for Rh41 cells (AID 1347108).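 For activity change, negative = cytotoxic: luminescence drop marks cytotoxic hits.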 Note: nearly all actives have a fitted effect of over 70% in size. Note: potency is the fitted concentration of half-maximal effect. An outline of the steps:
as §2

Test [6] can be described thus: qHTS of pediatric cancer cell lines to identify multiple opportunities for drug repurposing: Primary screen for control Hh wild type fibroblast cells (AID 1347106).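 Note: a drop in luminescence marks cytotoxicity and a rise apparent proliferation; nearly all actives have a fitted effect of over 55% in size.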 An outline of the steps:
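Viability after 48 h compound treatment at 37C, 500-1,000 cells/well, read as ATP luminescence with CellTiter-Glo. Primary screens used 11-point (MIPE, 0.78 nM-46 µM) or 8-point (NPC, 0.59 nM-46 µM) final concentrations; follow-up screens used 11-point dilutions.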

Test [7] can be described thus: qHTS of pediatric cancer cell lines to identify multiple opportunities for drug repurposing: Confirmatory screen for NB1643 cells (AID 1347109). Note: potency is the fitted concentration of half-maximal effect; nearly all actives have a fitted effect of over 45% in size. A digest of the protocol: as §1
A short description of test [8]: qHTS of pediatric cancer cell lines to identify multiple opportunities for drug repurposing: Confirmatory screen for SK-N-MC cells (AID 1347111).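 Note: potency is the fitted concentration of half-maximal effect; cells exposed to compound for 48 h before the readout; nearly all actives have a fitted effect of over 70% in size.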 An outline of the steps: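 Seed 500-1,000 cells/well; rest 5 h at 37 degrees C. Pin-transfer compounds, 11-point titration. Incubate 48 h. Add CellTiter-Glo, 15 min RT, read luminescence.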
Test [9] in a line: qHTS of pediatric cancer cell lines to identify multiple opportunities for drug repurposing: Confirmatory screen for BT-37 cells (AID 1347117). Note: potency is the fitted concentration of half-maximal effect; nearly all actives have a fitted effect of over 55% in size. As to conditions: BT-37 pediatric cancer cells, viability; activity change, negative = cytotoxic: at 45.9 µM (top of the series). A digest of the protocol: as §1
Test [10] in a line: qHTS of pediatric cancer cell lines to identify multiple opportunities for drug repurposing: Confirmatory screen for MG 63 (6-TG R) cells (AID 1347119). Note: nearly all actives have a fitted effect of over 55% in size. Note: potency is the fitted concentration of half-maximal effect. A digest of the protocol: as §1
Test [11] can be described thus: qHTS of pediatric cancer cell lines to identify multiple opportunities for drug repurposing: Confirmatory screen for A673 cells (AID 1347110).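 Note: potency is the fitted concentration of half-maximal effect; cells exposed to compound for 48 h before the viability read; nearly all actives have a fitted effect of over 65% in size.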 An outline of the steps: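 A673 cells seeded at 500-1,000 cells/well, rested 5 h, then dosed; primary MIPE 11-point (0.78 nM to 46 µM), NPC (0.59 nM to 46 µM); confirmatory 11-point. CellTiter-Glo luminescence after 48 h.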

Test [12] can be described thus: qHTS of pediatric cancer cell lines to identify multiple opportunities for drug repurposing: Confirmatory screen for BT-12 cells (AID 1347112). A digest of the protocol:
as §1

A short description of test [13]: qHTS of pediatric cancer cell lines to identify multiple opportunities for drug repurposing: Confirmatory screen for LAN-5 cells (AID 1347113). Note: potency is the fitted concentration of half-maximal effect; nearly all actives have a fitted effect of over 65% in size. A digest of the protocol:
as §1

Test [14] can be described thus: qHTS of pediatric cancer cell lines to identify multiple opportunities for drug repurposing: Confirmatory screen for NB-EBc1 cells (AID 1347115).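 Note: potency is the fitted concentration of half-maximal effect; cells exposed to compound for 48 h before the viability read; nearly all actives have a fitted effect of over 45% in size.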 A digest of the protocol: as §1
Test [15] in a line: qHTS of pediatric cancer cell lines to identify multiple opportunities for drug repurposing: Confirmatory screen for SJ-GBM2 cells (AID 1347116). Note: potency is the fitted concentration of half-maximal effect; nearly all actives have a fitted effect of over 60% in size. A digest of the protocol: (§3)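 Viability measured as metabolically active cells via CellTiter-Glo luminescence following 48 hours of compound exposure, 11-point dilutions in confirmatory testing. 500-1,000 cells/well plated 5 hours before dosing; controls were DMSO and 2.3 µM bortezomib.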

Test [16] can be described thus: qHTS of pediatric cancer cell lines to identify multiple opportunities for drug repurposing: Confirmatory screen for TC32 cells (AID 1347118).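 Note: potency is the fitted concentration of half-maximal effect; cells exposed to compound for 48 h before the read; nearly all actives have a fitted effect of over 65% in size.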 A digest of the protocol: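 Luminescent CellTiter-Glo read-out of metabolically active TC32 cells after 48 h compound exposure. Primary: MIPE 11-point, 0.78 nM–46 µM; NPC 8-point, 0.59 nM–46 µM. Confirmatory: 11-point dilutions.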

Test [17] in a line: qHTS of pediatric cancer cell lines to identify multiple opportunities for drug repurposing: Confirmatory screen for control Hh wild type fibroblast cells (AID 1347121). Note: nearly all actives have a fitted effect of over 70% in size. An outline of the steps:
as §1

Test [18] is described as follows: qHTS of pediatric cancer cell lines to identify multiple opportunities for drug repurposing: Primary screen for Rh30 cells (AID 1347107). Note: nearly all actives have a fitted effect of over 75% in size. Note: potency is the fitted concentration of half-maximal effect. An outline of the steps: as §1
A short description of test [19]: qHTS of pediatric cancer cell lines to identify multiple opportunities for drug repurposing: Confirmatory screen for DAOY cells (AID 1347114). Note: potency is the fitted concentration of half-maximal effect; nearly all actives have a fitted effect of over 65% in size. An outline of the steps:
as §3

As to `Cc1ccc2nc(NCCN)c3ncc(C)n3c2c1`, the Potency in test [1] was 34.3 µM (active); in test [2], 24.3 µM (active); in test [3] it was 13.2 µM (active); in test [4], 18.7 µM (active); in test [5], 18.7 µM (active).

Turning to `NC(=O)Nc1cc(-c2ccc(CN3CCOCC3)cc2)sc1C(N)=O`, the Potency in test [1] is 24.3 µM (active); in [2] it was 0.217 µM (active); in [3], 8.33 µM (active); in test [4], 11.8 µM (active); in test [5], 7.43 µM (active); in [7], 0.414 µM (active). The Potency in [8] is 0.657 µM (active); in test [9], 18.5 µM (active); in [10], 3.69 µM (active). Moreover, the Potency result in test [6] is “inactive”.

As for `CO[C@@H]1[C@@H](O)[C@H](O)[C@@H](n2c3c(Cl)cccc3c3c4c(c5c6cccc(Cl)c6[nH]c5c32)C(=O)NC4=O)O[C@@H]1CO`, the Potency in test [1] was 1.37 µM (active); in test [2], 0.306 µM (active); in test [3], 2.64 µM (active); in [5], 2.35 µM (active); in [7], 1.85 µM (active); in test [11], 0.827 µM (active). Further, the Potency in test [12] was 4.65 µM (active); in [13] it was 1.65 µM (active); in test [14] it was 1.47 µM (active); in test [15], 5.22 µM (active); in [9], 0.827 µM (active); in [16], 0.737 µM (active). Besides, the Potency in test [10] was 1.31 µM (active). In addition, the Potency entry in [6] and in test [17] was “inactive” throughout.

Take `CC(N[C@H]1CCCC[C@H]1NC(=O)c1ccc(Cl)cc1)c1cccc2ccccc12` (stereo partly specified): the Potency in [1] was 1.37 µM (active); in [2], 6.11 µM (active); in [3], 2.64 µM (active); in [7] it was 20.8 µM (active); in test [11], 16.5 µM (active); in [13] it was 14.7 µM (active). The Potency in test [9] and in test [10] was 23.3 µM (active) throughout. Further, the Potency entry in test [18] is “inactive”.

On to `COc1cccc2c1C(=O)c1c(O)c3c(c(O)c1C2=O)C[C@@](O)(C(C)=O)C[C@H]3O[C@H]1C[C@H](N)[C@H](O)[C@H](C)O1`, for which the Potency in test [1] was 0.0769 µM (active); in test [2], 0.344 µM (active); in test [3], 0.0743 µM (active); in [5], 0.0469 µM (active); in test [7], 0.165 µM (active); in test [11], 0.414 µM (active). In addition, the Potency in test [8] was 0.165 µM (active); in test [12], 1.31 µM (active); in test [13], 0.185 µM (active); in [19] it was 3.69 µM (active); in test [15], 1.31 µM (active); in test [9], 0.165 µM (active). Moreover, the values for the Potency in test [16] and in test [10] were 0.117 µM (active) and 0.233 µM (active), respectively. In addition, in test [18], the Potency result is “inactive”.

Turning to `O=C(C=Cc1ccc(CN(CCO)CCc2c[nH]c3ccccc23)cc1)NO`, the Potency in test [1] was 0.611 µM (active); in test [2], 0.243 µM (active); in [3] it was 0.372 µM (active); in [4] it was 0.59 µM (active); in test [18] it was 1.18 µM (active); in [5], 0.372 µM (active). For the same compound, the Potency in [12] is 1.17 µM (active); in test [19] it was 0.261 µM (active).

For `Cc1ccccc1C(=O)Nc1ccc(C(=O)N2CCCC(O)c3cc(Cl)ccc32)c(C)c1` (stereo unspecified), the Potency result in [1], in test [2], in test [3], in test [6], in test [18] and in [5] was “inactive” each time.

With `Oc1ccc(-c2ccc(-c3cc(Nc4cccc(CNC5CC5)c4)n[nH]3)cc2)c(O)c1`, the Potency is 7.69 µM (active) in [1]; 1.09 µM (active) in test [2]; 10.5 µM (active) in test [3]; 14.8 µM (active) in [5]; 8.27 µM (active) in test [12]; 2.33 µM (active) in test [13]. In addition, the Potency in test [19] is 6.57 µM (active); in test [15], 14.7 µM (active); in test [9] it was 6.57 µM (active). The Potency entry in test [6], in test [10] and in [17] was “inactive” each time.

Take `Oc1cc(-c2nc(-c3ccccc3)[nH]c2-c2ccncc2)ccc1Cl`: the Potency in [1] is 6.11 µM (active); in test [2], 24.3 µM (active); in test [3] it was 2.09 µM (active); in test [4], 11.8 µM (active); in test [8], 3.69 µM (active); in test [12], 2.33 µM (active). The Potency in test [13] is 6.57 µM (active); in test [15], 7.37 µM (active); in test [9] it was 2.61 µM (active); in [16], 7.37 µM (active). In addition, the Potency entry in test [6] and in test [10] was “inactive” throughout.

In the case of `COc1ccc(Nc2cc(-c3cnc(N)nc3)nc(N3CCOCC3)n2)cn1`, the Potency in [1] is 21.7 µM (active); in test [2], 0.385 µM (active); in test [3], 4.18 µM (active); in test [4], 3.72 µM (active); in test [18] it was 5.9 µM (active); in test [5], 2.96 µM (active). The Potency in test [7] is 8.27 µM (active); in test [13], 2.33 µM (active); in test [15], 2.61 µM (active); in [9], 10.4 µM (active); in test [16], 3.69 µM (active); in test [10] it was 1.31 µM (active). Also, the Potency entry in [17] was “inactive”.

Take `Cn1cc(C2=C(c3c4n(c5ccccc35)CCC(CN)C4)C(=O)NC2=O)c2ccccc21` (stereo unspecified): the Potency is 27.3 µM (active) in test [1], 24.3 µM (active) in [2], 29.6 µM (active) in [3] and 23.5 µM (active) in test [5]. For the same compound, in [6], the Potency result is “inactive”.

Regarding `c1ccc(CNc2nc(NCc3ccccc3)c3ccccc3n2)cc1`, the Potency in test [1] is 24.3 µM (active); in test [2] it was 30.6 µM (active); in test [3], 16.6 µM (active); in test [18], 23.5 µM (active); in [5], 18.7 µM (active).

With `C#Cc1cccc(Nc2ncnc3cc(OCCOC)c(OCCO)cc23)c1`, the Potency in test [1] is 13.7 µM (active); in test [2] it was 3.85 µM (active); in test [3], 1.66 µM (active); in test [5], 7.43 µM (active). The Potency entry in test [18] was “inactive”.

As for `CC(C)[C@H](CO)Nc1nc(Nc2cccc(Cl)c2)c2ncn(C(C)C)c2n1`, the Potency in [1] is 21.7 µM (active); in test [2] it was 13.7 µM (active); in [3] it was 18.7 µM (active); in test [4] it was 2.96 µM (active); in [5], 11.8 µM (active). In [6], the Potency result is “inactive”.
